Reference: PubChem BioAssay (EPA / NIEHS)
Activity calls are given as the source filed them. The calls were made as follows: active = hit-call score of the fitted dose curve at least 0.9, where 1 is the maximum; inactive = score below 0.9.

How the values were obtained:
[1] = ATG_CRE_CIS: Attagene CIS-FACTORIAL HepG2 Assay for human cAMP Responsive Element (CRE) binding protein 3 (AID 2282926); conditions: HepG2 CRE cis-reporter, Attagene multiplexed mRNA; actives raise or lower the signal
Summary of the method: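 Assay format: transient reporter transfection of HepG2, 24 h treatment, total RNA isolation with DNase I step. Reporter abundance read by fluorescence after PCR and capillary separation; DMSO-normalised gain or loss fitting.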

[2] = molecular target: CCAAT/enhancer-binding protein beta (Homo sapiens) (UniProt P17676); assay: ATG_C_EBP_CIS: Attagene CIS-FACTORIAL HepG2 Assay for human CCAAT/Enhancer Binding Protein (C/EBP) beta (AID 2282927); conditions: HepG2 Attagene cis-factorial transcription factor reporter; actives raise or lower the signal
Sequence of CCAAT/enhancer-binding protein beta (Homo sapiens) (P17676 whole entry, looked up): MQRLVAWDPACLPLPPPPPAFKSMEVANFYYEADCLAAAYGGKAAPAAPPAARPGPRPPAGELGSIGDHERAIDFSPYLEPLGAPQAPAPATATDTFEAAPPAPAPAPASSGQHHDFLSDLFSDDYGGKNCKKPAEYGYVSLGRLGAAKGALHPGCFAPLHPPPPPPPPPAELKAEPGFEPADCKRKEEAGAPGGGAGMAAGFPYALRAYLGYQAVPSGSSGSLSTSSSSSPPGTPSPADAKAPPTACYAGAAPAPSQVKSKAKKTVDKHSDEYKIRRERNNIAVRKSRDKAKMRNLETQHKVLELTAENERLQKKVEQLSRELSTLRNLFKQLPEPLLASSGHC
Summary of the method: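 Transiently transfected HepG2 (MRTU library, endogenous TF-driven promoters); 24 h dosing; total RNA → oligo(dT) RT → PCR → 6-FAM primer extension → HpaI digest → CE; fit bidirectionally vs DMSO.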

[3] = ATG_CMV_CIS: Attagene CIS-FACTORIAL HepG2 Assay for human CMV (Internal Marker) (AID 2282928); conditions: HepG2 CMV promoter reporter, transcription factor profiling; actives raise or lower the signal;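 also: endpoint acts as a background internal control marker rather than a target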
Summary of the method: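 Readout: fluorescent reporter cDNA fragments separated by capillary electrophoresis after RT-PCR and HpaI cut. Cells: HepG2 carrying transfected cis-promoter reporter constructs, dosed 24 h. Endpoint serves as background internal-marker control, fit bidirectionally versus DMSO.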

[4] = ATG_DR4_LXR_CIS: Attagene CIS-FACTORIAL HepG2 Assay for human Liver X Receptor (LXR), DR4 submotif (AID 2282929); conditions: HepG2 Attagene DR4 cis-reporter, mRNA transcription; actives raise or lower the signal
Summary of the method: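 DR4 cis-reporter in HepG2, 24 h exposure. Detection: RT-PCR, 6-FAM labelling, CE fragment analysis. Endpoint fitted bidirectionally, DMSO = baseline.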

[5] = ATG_AP_2_CIS: Attagene CIS-FACTORIAL HepG2 Assay for human Activator Protein 2 (AP-2) (AID 2282932); conditions: HepG2 AP-2 cis-reporter, Attagene transcription factor profiling; actives raise or lower the signal
Summary of the method: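 Read-out: fluorescent reporter mRNA via RT-PCR and capillary electrophoresis, 24 h post-dose in transiently transfected HepG2. Endogenous factors drive cis-promoter reporters; gain or loss of signal fitted bidirectionally against DMSO.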

[6] = ATG_BRE_CIS: Attagene CIS-FACTORIAL HepG2 Assay for human Bone Morphogenetic Protein (BMP) Response Element (BRE) (AID 2282933); conditions: HepG2 BMP response element reporter, Attagene transcription factor profiling; actives raise or lower the signal
Summary of the method: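 Read-out: reporter mRNA induction quantified by RT-PCR and capillary electrophoresis after 24 h chemical exposure of transfected HepG2 cells. Endogenous factor activity on the BMP response element; gain or loss fitted against DMSO baseline.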

[7] = molecular target: Retinoic acid receptor alpha (Homo sapiens) (UniProt P10276); assay: ATG_DR5_RAR_CIS: Attagene CIS-FACTORIAL HepG2 Assay for human Retinoic Acid Receptor Alpha (RARE), DR5 submotif (AID 2282934); conditions: HepG2 Attagene cis-factorial RARE DR5 reporter, mRNA; actives raise or lower the signal;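 as to AC50: reporter responds to endogenous RAR alpha beta and gamma in HepG2 not RARA alone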
Sequence of Retinoic acid receptor alpha (Homo sapiens) (P10276 whole entry, looked up): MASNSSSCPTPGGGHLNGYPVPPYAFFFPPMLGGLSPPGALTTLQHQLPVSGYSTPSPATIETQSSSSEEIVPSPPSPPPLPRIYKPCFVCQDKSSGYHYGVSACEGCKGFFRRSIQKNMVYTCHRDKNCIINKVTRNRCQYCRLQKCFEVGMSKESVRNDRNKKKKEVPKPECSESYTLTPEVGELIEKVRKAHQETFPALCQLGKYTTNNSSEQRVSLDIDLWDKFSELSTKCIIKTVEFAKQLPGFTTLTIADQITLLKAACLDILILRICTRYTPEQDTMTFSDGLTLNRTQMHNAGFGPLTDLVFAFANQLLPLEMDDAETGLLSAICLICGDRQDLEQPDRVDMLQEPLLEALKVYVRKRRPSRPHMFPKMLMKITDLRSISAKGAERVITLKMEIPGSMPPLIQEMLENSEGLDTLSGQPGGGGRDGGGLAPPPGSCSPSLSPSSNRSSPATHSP
Summary of the method: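 Read-out: DR5-driven reporter transcript measured by RT-PCR, 6-FAM primer extension, HpaI digest and capillary electrophoresis. Human HepG2 liver cells carry transiently transfected cis-element reporter constructs; dosing lasts 24 h. Gain or loss of signal fitted against DMSO baseline.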

[8] = molecular target: Transcription factor E2F1 (Homo sapiens) (UniProt Q01094); assay: ATG_E2F_CIS: Attagene CIS-FACTORIAL HepG2 Assay for human E2F Transcription Factor 1 (AID 2282935); conditions: HepG2 Attagene cis-reporter, E2F reporter RNA transcripts; actives raise or lower the signal
Sequence of Transcription factor E2F1 (Homo sapiens) (Q01094 whole entry, looked up): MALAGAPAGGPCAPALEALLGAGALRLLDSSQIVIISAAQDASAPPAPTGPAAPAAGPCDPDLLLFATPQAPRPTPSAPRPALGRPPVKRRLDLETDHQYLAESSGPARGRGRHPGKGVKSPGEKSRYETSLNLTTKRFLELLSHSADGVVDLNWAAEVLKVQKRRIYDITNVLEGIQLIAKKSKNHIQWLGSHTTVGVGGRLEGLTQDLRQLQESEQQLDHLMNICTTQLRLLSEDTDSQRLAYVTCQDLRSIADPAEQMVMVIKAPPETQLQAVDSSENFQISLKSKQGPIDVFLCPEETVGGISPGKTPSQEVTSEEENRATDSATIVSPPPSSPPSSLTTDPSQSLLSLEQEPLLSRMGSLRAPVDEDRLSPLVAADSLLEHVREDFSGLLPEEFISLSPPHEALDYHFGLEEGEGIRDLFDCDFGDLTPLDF
Summary of the method: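 Transient MRTU transfection of HepG2; 24 h compound exposure; RNA → oligo(dT) RT → PCR → FAM label → HpaI cut → CE fluorescence. Gain/loss of signal fit against DMSO.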

[9] = ATG_E_Box_CIS: Attagene CIS-FACTORIAL HepG2 Assay for human Enhancer Box (E-box) (AID 2282936); conditions: HepG2 E-box cis-reporter transcription, actives raise or lower the signal
Summary of the method: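 Transiently transfected HepG2, endogenous TF-driven reporters, 24 h dosing. Readout: RT-PCR plus capillary electrophoresis of fluorescent reporter fragments. Gain or loss of signal fitted bidirectionally against DMSO baseline.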

[10] = ATG_M_61_CIS: Attagene CIS-FACTORIAL HepG2 Assay for M61 Transcription Factor (Internal Marker) (AID 2282937); conditions: HepG2 Attagene CIS-FACTORIAL M61 internal marker reporter; actives raise or lower the signal
Summary of the method: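 Background-control endpoint: HepG2 cells with cis-regulated reporter constructs, 24 h exposure, reporter mRNA detected via fluorescent primer extension and capillary electrophoresis; values from bidirectional fitting with DMSO baseline.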

[11] = ATG_EGR_CIS: Attagene CIS-FACTORIAL HepG2 Assay for human Early Growth Response 1 (EGR1) (AID 2282938); conditions: HepG2 Attagene CIS-FACTORIAL EGR reporter mRNA; actives raise or lower the signal
Summary of the method: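 Endpoint derived by bidirectional fitting versus DMSO vehicle. Method: cis-promoter reporter units transfected into HepG2, 24 h dosing, RNA isolation, RT-PCR with 6-FAM primer extension and HpaI digestion, then capillary electrophoresis fluorescence detection.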

[12] = ATG_M_19_CIS: Attagene CIS-FACTORIAL HepG2 Assay for M19 Transcription Factor (Internal Marker) (AID 2282939); conditions: HepG2 Attagene CIS-FACTORIAL M19 internal marker reporter; actives raise or lower the signal
Summary of the method: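 Readout: fluorescent reporter-transcript fragments by capillary electrophoresis after RT-PCR. Human HepG2 liver cells carried transfected MRTU constructs reporting endogenous transcription-factor activity; exposure 24 h. Gain or loss of signal fitted relative to DMSO.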

[13] = ATG_ERE_CIS: Attagene CIS-FACTORIAL HepG2 Assay for Estrogen Response Element (ERE) (AID 2282940); conditions: HepG2 ERE cis-reporter, Attagene RNA transcript; actives raise or lower the signal
Summary of the method: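 Readout: reporter mRNA induction by RT-PCR, FAM-labelled primer extension, HpaI digestion and capillary electrophoresis, 24 h after dosing transfected HepG2 cells. Endogenous transcription factors act on cis-element-regulated reporters. Gain or loss fitted against DMSO.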

[14] = molecular target: Hepatocyte nuclear factor 3-beta (Homo sapiens) (UniProt Q9Y261); assay: ATG_FoxA2_CIS: Attagene CIS-FACTORIAL HepG2 Assay for human Forkhead box A2 (FOXA2) (AID 2282942); conditions: HepG2 cis-reporter transcription factor activity, 24 h; actives raise or lower the signal
Sequence of Hepatocyte nuclear factor 3-beta (Homo sapiens) (Q9Y261 whole entry, looked up): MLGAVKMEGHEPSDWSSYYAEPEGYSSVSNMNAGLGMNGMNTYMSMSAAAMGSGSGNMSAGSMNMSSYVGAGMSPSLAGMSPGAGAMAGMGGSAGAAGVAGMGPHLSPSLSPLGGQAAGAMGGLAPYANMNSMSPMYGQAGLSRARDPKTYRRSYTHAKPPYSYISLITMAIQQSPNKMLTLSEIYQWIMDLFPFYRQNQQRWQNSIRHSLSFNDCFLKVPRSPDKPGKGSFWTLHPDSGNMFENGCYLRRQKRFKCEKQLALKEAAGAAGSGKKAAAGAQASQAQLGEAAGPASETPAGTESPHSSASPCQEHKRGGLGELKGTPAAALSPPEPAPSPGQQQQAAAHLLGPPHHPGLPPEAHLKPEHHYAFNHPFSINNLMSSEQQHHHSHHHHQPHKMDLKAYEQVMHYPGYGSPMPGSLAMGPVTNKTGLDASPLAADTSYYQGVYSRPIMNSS
Summary of the method: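 Measured: reporter mRNA induction or loss in HepG2 transiently carrying multiple cis-regulated reporter units, 24 h after dosing. Quantified by RT-PCR plus capillary electrophoresis, normalised to DMSO.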

[15] = ATG_FoxO_CIS: Attagene CIS-FACTORIAL HepG2 Assay for human Forkhead box O (FoxO) (AID 2282943); conditions: HepG2 Attagene cis-reporter, FoxO element, mRNA; actives raise or lower the signal
Summary of the method: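 Read-out: fluorescence of 6-FAM-labelled reporter cDNA fragments resolved by capillary electrophoresis. Transiently transfected HepG2 cells were dosed for 24 h; activity fitted in both directions relative to DMSO controls.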

[16] = ATG_GLI_CIS: Attagene CIS-FACTORIAL HepG2 Assay for human Zinc Finger Protein GLI1 (AID 2282945); conditions: HepG2, Attagene cis-factorial reporter mRNA, GLI element; actives raise or lower the signal
Summary of the method: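 Transiently transfected HepG2 cells report endogenous transcription factor activity via cis-element-driven reporter units. After 24 h compound exposure, reporter mRNA was measured by RT-PCR with capillary electrophoresis; bidirectional fitting against DMSO baseline.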

[17] = ATG_AP_1_CIS: Attagene CIS-FACTORIAL HepG2 Assay for human Activator Protein 1 (AP-1) (AID 2282931); conditions: HepG2 Attagene cis-factorial AP-1 reporter mRNA; actives raise or lower the signal
Summary of the method: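 Cis-regulated reporter units transiently expressed in HepG2 report endogenous transcription-factor activity. Signal: reporter mRNA at 24 h, via RT-PCR and fluorescent capillary electrophoresis. Endpoint derived by bidirectional fitting, DMSO as negative control.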

[18] = ATG_Ets_CIS: Attagene CIS-FACTORIAL HepG2 Assay for human Erythroblast Transformation Specific (ETS) (AID 2282941); conditions: HepG2 ETS cis-reporter transcription, actives raise or lower the signal
Summary of the method: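 RT-PCR/capillary electrophoresis fluorescence read-out of reporter mRNA; HepG2 transient multi-reporter transfection; 24 h compound exposure; gain or loss of signal fitted bidirectionally relative to DMSO.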

[19] = ATG_GATA_CIS: Attagene CIS-FACTORIAL HepG2 Assay for human GATA Binding Protein (AID 2282944); conditions: HepG2 GATA cis-element reporter, Attagene multiplex mRNA; actives raise or lower the signal
Summary of the method: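 Read-out: fluorescent reporter mRNA fragments resolved by capillary electrophoresis after RT-PCR. Human liver HepG2 cells carried transiently transfected cis-regulated reporter constructs; chemicals incubated 24 h; gain or loss of signal fitted relative to DMSO.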

[20] = molecular target: Aryl hydrocarbon receptor (Homo sapiens) (UniProt P35869); assay: ATG_Ahr_CIS: Attagene CIS-FACTORIAL HepG2 Assay for human Aryl Hydrocarbon Receptor (Ahr) (AID 2282930); conditions: HepG2 AhR cis-factorial reporter transcription; actives raise or lower the signal
Sequence of Aryl hydrocarbon receptor (Homo sapiens) (P35869 whole entry, looked up): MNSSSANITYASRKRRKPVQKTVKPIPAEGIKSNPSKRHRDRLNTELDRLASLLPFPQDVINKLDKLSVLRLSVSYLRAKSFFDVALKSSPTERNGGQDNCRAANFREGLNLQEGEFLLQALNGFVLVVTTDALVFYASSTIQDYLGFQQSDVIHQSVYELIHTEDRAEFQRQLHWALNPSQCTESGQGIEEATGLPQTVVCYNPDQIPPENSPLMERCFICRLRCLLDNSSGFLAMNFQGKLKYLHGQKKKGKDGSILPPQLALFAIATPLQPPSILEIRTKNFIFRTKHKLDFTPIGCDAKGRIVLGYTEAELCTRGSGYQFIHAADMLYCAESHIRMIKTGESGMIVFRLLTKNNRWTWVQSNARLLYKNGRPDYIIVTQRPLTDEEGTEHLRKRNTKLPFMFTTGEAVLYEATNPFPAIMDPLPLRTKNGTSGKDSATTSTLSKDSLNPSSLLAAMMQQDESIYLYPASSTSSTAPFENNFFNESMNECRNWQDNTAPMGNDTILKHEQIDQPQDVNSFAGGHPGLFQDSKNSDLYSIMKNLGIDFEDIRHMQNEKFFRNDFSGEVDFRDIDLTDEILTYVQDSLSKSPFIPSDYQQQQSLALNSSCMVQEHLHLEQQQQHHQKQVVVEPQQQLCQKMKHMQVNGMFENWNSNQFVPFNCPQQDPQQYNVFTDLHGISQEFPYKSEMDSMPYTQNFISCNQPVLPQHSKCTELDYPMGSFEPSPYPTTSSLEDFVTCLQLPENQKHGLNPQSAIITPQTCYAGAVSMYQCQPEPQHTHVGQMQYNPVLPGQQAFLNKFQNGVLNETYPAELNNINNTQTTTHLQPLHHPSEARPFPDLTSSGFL
Summary of the method: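 Read-out: reporter mRNA quantified by RT-PCR with fluorescent primer extension and capillary electrophoresis. Human HepG2 liver cells carried transfected cis-promoter reporter units and were exposed to chemical for 24 h; gain or loss fitted relative to DMSO.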

Measured: AC50

CCCCC/C=C\C/C=C\CCCCCCCC(=O)OC
active: [6] 126 µM | [7] 71.2 µM | [11] 100 µM | [16] 162 µM
not listed: [17] | [18] | [19] | [20]
inactive: all other assays above

C=CC(=O)OCCC(=O)O
not listed: [5] | [7] | [16] | [20]
inactive: all other assays above

O=C1CCC(=O)N1Cl
not listed: [4] | [5] | [19]
inactive: all other assays above

C=C(C)C(=O)OCCOc1ccccc1
not listed: [10] | [18] | [20]
inactive: all other assays above

O=CC1CC1
active: [20] 0.119 µM
not listed: [4] | [14] | [16]
inactive: all other assays above

CCCCCCCCCCC=CC#N
active: [3] 100 µM | [17] 111 µM
not listed: [4]
inactive: all other assays above

C=C(C)C(=O)OCC(C)C
not listed: [5] | [20]
inactive: all other assays above

CC(C)CCCC(C)CC=O (centres undefined)
not listed: [4]
inactive: all other assays above
